Reference: PubChem BioAssay AID652126 (The Scripps Research Institute Molecular Screening Center, 2013)
Out of some 370,000 compounds screened, about 3,700 (1%) were called active.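 How the source made its calls: active means activation above the mean over all tested compounds plus 3 SD (cut at about 0.9% in these data); inactive means the rest.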 What follows is part of a selection rich in actives, with near analogues and random picks from the rest.

tested on: Nuclear hormone receptor DAF-12 (Strongyloides stercoralis); assay: ssDAF-12 driven luciferase reporter activation – cell-based, luminescence, HEK293, GRIP1 co-expression, lit1-tk-luc, primary screen (AID 652126); details: HEK293 ssDAF-12/GRIP1 lit1-tk-luc reporter, at 6.8 µM, hits give high values, % of 3 µM dafachronic acid response;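 further: 0% = DMSO-only wells and 100% = 3 µM delta7-dafachronic acid wells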

SMILES | activation
Nc1[nH]c(/C=C2/CCCCC2n2[nH]c(=O)n(-c3ccccc3)c2=O)c(Cc2ccccc2)[n+]1Cc1ccccc1 (stereo not given) | -1.51% (inactive)
COc1ccc(S(=O)(=O)/N=C2\C=C(NS(=O)(=O)c3ccccc3)C(=O)c3ccccc32)cc1 | 1.6% (active)
COc1ccc(/C=C/c2c(-c3cccc(C)c3)oc3ccc(-c4ccc5c(c4)OCO5)cc23)cc1 | -1.12% (inactive)
CCOC(=O)c1nc(-c2ccc3c(c2)OCO3)[nH]c1C | -1.3% (inactive)
Cn1ncc2c(NNC(=O)Cc3cccc4ccccc34)ncnc21 | -1.61% (inactive)
COc1cccc(NS(=O)(=O)c2ccc(-c3coc(C)n3)cc2)c1 | -0.73% (inactive)
Nc1ccccc1/C=N\N=C/c1ccccc1N | 1.95% (active)
CCOC(=O)[C@]12CCCC=C1N(Cc1ccc(OC)cc1)C(=O)[C@@H]2CC(=O)N1CCOCC1 | -0.73% (inactive)
CC(=O)OC12CCCN(C1)/C(=C/c1ccncc1)C2 (stereo not given) | -1.9% (inactive)
C=CCN1C(C(=O)OC)CN(Cc2cn(Cc3ccccc3)nn2)CCS1(=O)=O (stereo not given) | -1.67% (inactive)
COc1ccc(-c2cc(-c3nnc(SCc4ccc([N+](=O)[O-])cc4)n3N)[nH]n2)cc1 | -0.73% (inactive)
COc1ccc(CNC(=O)COc2ccccc2C(=O)c2cnn(-c3ccccc3)c2)cc1OC | -0.31% (inactive)
O=C(NC(=O)c1ccccc1)Nc1ccccc1O | 2.39% (active)
CCOc1ccc(N2CC(C(=O)N/N=C/c3sccc3C)CC2=O)cc1 (stereo not given) | -1.57% (inactive)
Cc1cccc(NC(=O)/C=C/c2ccc3c(c2)OCO3)n1 | 1.53% (active)
Cn1c(=NC(=O)c2ccco2)sc2cccc(F)c21 | 2.16% (active)
COc1cccc(C(=O)NNS(=O)(=O)c2ccc(F)cc2)c1 | -1.09% (inactive)
COc1cc(/C=C/C(=O)n2cnc3ccccc32)cc(OC)c1OC | -2.15% (inactive)
Cc1ccccc1NC(=O)Cn1nnc(-c2ccccc2F)n1 | -0.75% (inactive)
C=CCN(C)CC#Cc1ccccc1 | -0.95% (inactive)
Clc1ccc(-c2cc(C3CCNCC3)[nH]n2)c(Cl)c1 | -1.62% (inactive)
Cc1cc(C)nc(NS(=O)(=O)c2ccc(N/C=C\C(=O)c3cccs3)cc2)n1 | 1.14% (active)
O=C1Nc2ccccc2OC1CC(=O)N1CCCCCCC1 (stereo not given) | -0.55% (inactive)

SMILES | activation
CSc1ccc(C=Nn2c(-c3ccc(F)cc3)n[nH]c2=S)cc1 | -1.67% (inactive)
CN(C)CCNC(=O)Cc1ccc([N+](=O)[O-])cc1 | -0.65% (inactive)
COc1ccc(/C=C2\CC3(OC(C)=O)CCCN2C3)cc1 (stereo not given) | -1.25% (inactive)
CCc1ccc2oc(-c3ccc(N)cc3)nc2c1 | 1.77% (active)
O=C(O)c1cccc(S(=O)(=O)N2CC=C(c3ccccc3)CC2)c1 | -1.29% (inactive)
CCOC(=O)CC1(NC(=O)c2cc(COc3cncc(Cl)c3)on2)CCCCC1 | -1.57% (inactive)
Nn1c(SCC(=O)Nc2nccs2)nncc1=O | -2.06% (inactive)
C=CCN(C(=O)[C@@H](CCCC)[C@@H](O)c1ccc(Cl)cc1)c1ccccc1 | -1.08% (inactive)
O=C(NC1=NCCS1)c1ccc(Cl)s1 | -1.02% (inactive)
C=CCn1c(SCC(N)=O)nnc1-c1ccccc1OC | -0.81% (inactive)
O=C1C(=O)N(Cc2ccc(-c3ccsc3)cc2)c2ccc(OC(F)(F)F)cc21 | -0.76% (inactive)
COc1ccc(CCNC(=O)CSc2nc3c([nH]2)c(=O)n(C)c(=O)n3C)cc1 | -1.12% (inactive)
COc1ccc(C2CC=C(C(=O)O)C(c3ccccc3F)N2S(=O)(=O)c2ccc(C)cc2)cc1OC (stereo not given) | 1.37% (active)
C[C@H](C(=O)N(C)c1ccccc1)[C@@H](O)c1ccc(Cl)cc1 | -1.24% (inactive)
Cc1csc(SCC(=O)Nc2sccc2C#N)n1 | 0.96% (active)
CCOC(=O)[C@]12CCCCC/C=C\1N(Cc1ccc(OC)cc1)C(=O)[C@H]2CC(=O)NCCCN1CCCC1=O | -0.74% (inactive)
NC(=O)CSc1c[nH]c2ccccc12 | 1.11% (active)
CCC(c1ccc(NC(=O)OC(C)(C)C)cc1)c1cc(OC)cc(OC)c1 (stereo not given) | -1.95% (inactive)
COc1ccc(S(=O)(=O)N2CCOCC2)cc1C(=O)NC1CCCCC1 | -1.6% (inactive)
CCn1c(=O)n2n(c1=O)[C@@]1(C=C3CCCC[C@H]32)N=C(NC(=O)c2ccccc2)N(Cc2ccccc2)[C@H]1Cc1ccccc1 | -1.66% (inactive)
CC(C)C(=O)Nc1oc(-c2ccccc2)cc1C#N | -1.13% (inactive)
O=C(Cn1c(-c2ccc(Cl)cc2)noc1=O)N1CCN(c2ccccc2F)CC1 | -0.84% (inactive)
NNc1nc2c(Cl)cccc2s1 | -0.81% (inactive)

SMILES | activation
COc1ccc(NC(=O)C(c2ccncc2)n2c(=O)c(-c3cc4ccccc4[nH]3)nc3ccccc32)cc1 (stereo not given) | 1.22% (active)
CN(C)CC(=O)N[C@@H]1C[C@@H]2O[C@H](CO)CC[C@@H]2O[C@@H]1CCc1ccc(C#Cc2ccccc2)cc1 | -1.63% (inactive)
Cc1ccc(C(=O)N/N=C/c2sc(=O)n(Cc3cccc(C(=O)O)c3)c2Cl)cc1 | 0.05% (inactive)
COc1ccccc1NC(=O)c1c(Br)cnn1C | -1.57% (inactive)
CN1C(=O)/C(=C\c2cc(Br)cs2)c2ccccc21 | 1.58% (active)
Brc1ccccc1C1N=C(c2ccccc2)NO1 (stereo not given) | 1.18% (active)
Cc1ccc(NC(=O)c2ccc(Cl)nc2)cc1S(=O)(=O)N1CCOCC1 | -1.53% (inactive)
Cc1ccc(Cn2cc(CN3[C@@H](C)COc4cc(Br)ccc4S3(=O)=O)nn2)cc1 | -1.02% (inactive)
C/C=C/C(=O)OCc1csc(CC(=O)Nc2ccccc2C)n1 | -0.39% (inactive)
CC1(C)N=C(N)NC(Nc2ccc(Cl)cc2)=N1 | -1.4% (inactive)
N#CCCN(C(=O)COC(=O)C1CCN(c2ccc(C(F)(F)F)cn2)CC1)c1ccc(F)cc1 | -1.01% (inactive)
COc1ccc(CSc2nnc(-c3cccc(C)c3)n2C)cc1 | -1.19% (inactive)
CCOc1ccc(-n2c(SCC(=O)Nc3cc(C)c(NC(=O)c4ccccc4)cc3OC)nnc2-c2cccs2)cc1 | -1.35% (inactive)
O=C(CSc1nc2c(c(=O)[nH]1)CCCC2)N1CCCCC1 | -1.67% (inactive)
COc1ccc(NC(=O)CC2C(=O)OCC3CCCCN32)cc1Cl (stereo not given) | -1.7% (inactive)
COC(=O)[C@]12C[C@H](CC(=O)NCc3ccccc3)C(=O)N(CCc3ccc(OC)c(OC)c3)C1=C[C@H](C(C)(C)C)O[C@@H]2C | -1.28% (inactive)
COc1ccc(C(=O)CC(=O)c2ccc(C)cc2)c(O)c1 | -1.3% (inactive)
Cc1sc2nc(SCC(=O)c3ccc(O)c(O)c3)n(Cc3ccco3)c(=O)c2c1C | -1.42% (inactive)
Cc1ccccc1C(=O)Nc1ccccc1Sc1ccccc1 | -1.24% (inactive)
NNC(=O)C1CCCn2c1nc1sc3c(c1c2=O)CCCC3 (stereo not given) | 1.14% (active)
C[C@@H]1COc2cccc(N3CCCC3)c2S(=O)(=O)N1C | -1.35% (inactive)
CN(C)Cc1cn(-c2ccc(-c3noc4c3C(=O)N(CC(=O)N3CCOCC3)CC4)cc2)nn1 | -0.67% (inactive)
COC(=O)[C@H](C(C)C)N1CCc2nnn(Cc3ccc(C)cc3)c2-c2ccccc2S1(=O)=O | -1.89% (inactive)

SMILES | activation
NC(=O)c1c(NC(=O)c2ccccc2)sc2c1CCCC2 | 2.15% (active)
COc1ccccc1-c1nnc(NC(=O)c2ccc3ncsc3c2)o1 | 0.27% (inactive)
CCOc1ccc(N(CC(=O)Nc2c(C)n(C)n(-c3ccccc3)c2=O)S(=O)(=O)c2ccc(Cl)s2)cc1 | -0.93% (inactive)
COCC(=O)N1CCc2ccc(NC(=O)c3ccccc3Cl)cc2C1 | -1.31% (inactive)
Cc1cccc(S(=O)(=O)N2CN(CC3CCCO3)c3nc4ccccc4nc32)c1 (stereo not given) | -0.43% (inactive)
CCOC(=O)[C@]12CCCC3=C1N(CCC3)C(=O)[C@@H](CC(=O)NCC13CC4CC(CC(C4)C1)C3)C2 | -0.93% (inactive)
Clc1ccc(-n2c(COc3ccccc3)nnc2SCc2nc3ccccc3[nH]2)cc1 | -1.69% (inactive)
COc1ccc(C(=O)Nc2sc(C)c(C)c2CN2CCOCC2)cc1 | 1.65% (active)
O=C(O)c1ccc(N/N=C/c2cn(-c3ccccc3)nc2-c2cccs2)cc1 | 1.45% (active)
Cn1c(SCC(=O)c2cccs2)nnc1-c1ccco1 | -0.1% (inactive)
CC(NCc1ccco1)C(=O)N1CCCCC1 (stereo not given) | -1.35% (inactive)
O=C(COc1ccccc1Cl)Nc1ccccc1C(=O)NC1CC1 | -0.61% (inactive)
Cc1ccc(NC(=O)COc2coc(CN3CCc4ccccc4C3)cc2=O)cc1Cl | -1.76% (inactive)
COc1ccc(NC(=O)c2ccc(OC)cc2)cc1 | 0.92% (active)
CCOC(=O)/C=C/c1ccccc1O | -1.38% (inactive)
COc1ccc(C(=O)O/N=C(\N)c2ccccn2)cc1[N+](=O)[O-] | 1.15% (active)
CCOC(=O)c1c(NC(=O)C2(C)Cc3ccccc3C(=O)O2)sc2c1CCCC2 (stereo not given) | -1.31% (inactive)
CCOC(=O)C1CCN(S(=O)(=O)c2ccc3c(c2)N(C(C)=O)CCO3)CC1 | -1.19% (inactive)
CC(=O)Nc1ccc(S(=O)(=O)Nc2nccc(/C=C/c3ccccc3F)n2)cc1 | -0.24% (inactive)
COc1cncc(-c2cnc3sc(NCCc4ccccn4)nn23)c1 | -1.45% (inactive)
COC[C@@H]1CCCN1c1ccc2c(c1)O[C@H](C)CCN(C1CC1)S2(=O)=O | -1.91% (inactive)
